A selection: hits, their analogues and other compounds. The true share with any hit is near 2.9%.
ABHD5 PLIN5 PPI – blocks binding of human ABHD5 to perilipin-5 | Split G. princeps luciferase complementation, luminescence, 4 h | AID 602281 | Q00G26+Q8WTS1 | actives 0.78% (n = 360,000) | inhibition, % at 4 µM;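 active = inhibition above the mean inhibition across every tested compound plus 3 SD, cut at about 22% in these data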;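 note: 0% = DMSO only wells and the 100% control is not disclosed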
Rtt109 HAT inh – inhibitors of Candida albicans Rtt109/Vps75 histone acetyltransferase | Q5AAJ8 | actives 0.16% (n = 330,000) | purified Rtt109/Vps75, ThioGlo CoA-SH fluorescence, 4 h | inhibition, % at 34.9 µM;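 active = inhibition of at least 50% in every replicate; inconclusive = best replicate reaches 50% inhibition but some replicates fall short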
Target sequence (Q5AAJ8 whole entry, looked up): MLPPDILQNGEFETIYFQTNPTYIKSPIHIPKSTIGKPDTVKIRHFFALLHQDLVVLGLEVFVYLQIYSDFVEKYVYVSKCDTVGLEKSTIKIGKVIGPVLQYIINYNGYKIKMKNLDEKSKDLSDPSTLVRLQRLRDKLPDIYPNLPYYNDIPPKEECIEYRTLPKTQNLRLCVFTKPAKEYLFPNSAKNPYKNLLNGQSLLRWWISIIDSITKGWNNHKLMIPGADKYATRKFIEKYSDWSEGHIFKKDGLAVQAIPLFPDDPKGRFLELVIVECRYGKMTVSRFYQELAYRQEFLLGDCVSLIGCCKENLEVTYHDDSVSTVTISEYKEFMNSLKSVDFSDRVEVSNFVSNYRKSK
DAGLB inhibitor – diacylglycerol lipase beta (human) inhibition | HEK293T DAGLB membrane lysate, EnzChek fluorogenic substrate | inhibition, % at 5.17 µM | actives 0.059% (n = 340,000) | AID 504411; in the data active = inhibition above about 34%;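 note: 0% = enzyme with vehicle and 100% = wells lacking enzyme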
Cardio protect – modulators protecting cardiomyocytes from myocardial damage. H9c2 cardiomyocytes, H2O2 injury protection, ATPLite, 2 h. protection from H2O2 cell death, % at 20 µM. actives 0.63% (n = 360,000);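 active = compounds giving at least 50% protection of heart cells from peroxide-induced death in the single-dose screen, raw or plate-pattern-corrected value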;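 note: 0% = DMSO wells with peroxide and 100% = DMSO wells without peroxide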
Myeloid diff MLP – promotes myeloid progenitor differentiation; actives 1% (n = 360,000); calls only at 10 µM; ER-HoxA9 myeloid progenitors, lysozyme-GFP differentiation, flow cytometry;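 active = normalized GFP-positive differentiation at or above the plate's own cutoff, the solvent-only control mean plus 3 SD; inconclusive = no clear call, values can overlap the other calls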;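 note: cells exposed to compound for four days before flow analysis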
HGIII-sPLA2 inh – Blocks human group III sPLA2 activity; Q9NZ20; actives 0.56% (n = 370,000); QFRET BODIPY PC-A2 liposome hydrolysis, fluorescence; inhibition, % at 12.2 µM;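 active = inhibition above mean plus 3 SD of compounds lying within the high and low control bounds, cut at about 19% in these data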;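 note: 0% = median of test compound wells and 100% = no enzyme DMSO wells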
sPLA2 confirm – human GIII-sPLA2 inhibition, confirmation | recombinant hGIII-sPLA2, BODIPY PC-A2 QFRET fluorescence | AID 743280 | inhibition, % at 12.2 µM | shares compounds with HGIII-sPLA2 inh | actives 34% (n = 2,000);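 active = mean inhibition across triplicates above the hit cutoff set in the earlier primary screen, cut at about 19% in these data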;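 note: 0% = enzyme with DMSO and 100% = DMSO wells lacking enzyme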
535nm interf – 535nm fluorescence interference, HGIII-sPLA2 counter-screen. shares compounds with HGIII-sPLA2 inh. BODIPY FL product fluorescence interference, QFRET. AID 743282. actives 8.5% (n = 2,000). inhibition, % at 12.2 µM;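 active = average inhibition above the solvent-only control mean plus 3 SD, cut at about 6% in these data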;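 note: 0% = DMSO with substrate plus product and 100% = DMSO with substrate alone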
Active calls of the source: *.

Results for CCn1c2ccccc2c2cc(NC(=O)c3ccc(Br)o3)ccc21 ?
ABHD5 PLIN5 PPI: 14; Rtt109 HAT inh: -3; DAGLB inhibitor: 2; Cardio protect: 7; Myeloid diff MLP: active; HGIII-sPLA2 inh: 21*; sPLA2 confirm: 16; 535nm interf: -2

Results for NC(=S)NNc1c(F)c(F)c(F)c(F)c1F ?
ABHD5 PLIN5 PPI: -8; Rtt109 HAT inh: 9; DAGLB inhibitor: 1; Cardio protect: -2; Myeloid diff MLP: inactive; HGIII-sPLA2 inh: 11

What do the screens show for `CCOc1ccc(NC(=S)NN(C)C(=S)Nc2ccc(OCC)cc2)cc1`?
ABHD5 PLIN5 PPI: -17; Rtt109 HAT inh: -3; DAGLB inhibitor: 0; Cardio protect: -10; Myeloid diff MLP: inactive; HGIII-sPLA2 inh: 14

Results for Cc1ccc(NC(=S)NNC(=O)CSc2nnc(-c3ccc(C)cc3)n2C2CCCCC2)cc1 ?
HGIII-sPLA2 inh: 24*; sPLA2 confirm: 18; 535nm interf: -10

How did O=C(CSc1nc2ccccc2c(=O)n1-c1ccc(SC(F)F)cc1)Nc1ccc(N2CCOCC2)cc1 do in these assays?
ABHD5 PLIN5 PPI: -3; Rtt109 HAT inh: -2; DAGLB inhibitor: -1; Cardio protect: -4; Myeloid diff MLP: inactive; HGIII-sPLA2 inh: 21*; sPLA2 confirm: 5; 535nm interf: -8

How did O=C(NCc1ccccc1)[C@H]1CCCN1C(=O)[C@H]1CCCN1C(=O)N1CCCCC1 do in these assays?
HGIII-sPLA2 inh: 4

Results for C#CC[N+](C)(C)CCCCCCCCCC ?
ABHD5 PLIN5 PPI: 8; Rtt109 HAT inh: -3; DAGLB inhibitor: 3; Cardio protect: -5; Myeloid diff MLP: inconclusive; HGIII-sPLA2 inh: 19*; sPLA2 confirm: 1; 535nm interf: -15

What do the screens show for `S=c1[nH]nc(-c2ccc(Cl)cc2)n1CCCN1CCOCC1`?
ABHD5 PLIN5 PPI: 1; Rtt109 HAT inh: -1; DAGLB inhibitor: -1; Cardio protect: 8; Myeloid diff MLP: inactive; HGIII-sPLA2 inh: 20*; sPLA2 confirm: 6; 535nm interf: -4

Results for CCc1cccc(CC)c1NC(=S)NCC(c1cccnc1)N1CCOCC1 (stereo unspecified) ?
ABHD5 PLIN5 PPI: 2; Rtt109 HAT inh: 5; DAGLB inhibitor: 3; Cardio protect: 0; Myeloid diff MLP: inactive; HGIII-sPLA2 inh: 24*; sPLA2 confirm: 18; 535nm interf: -6

Results for CCn1cc(C2C3=C(CC(C)(C)CC3=O)N(c3ccc(C)cc3)C3=C2C(=O)CC(C)(C)C3)c(C)n1 ?
ABHD5 PLIN5 PPI: -4; Rtt109 HAT inh: -2; DAGLB inhibitor: -2; Cardio protect: 14; Myeloid diff MLP: inactive; HGIII-sPLA2 inh: 20*; sPLA2 confirm: -3; 535nm interf: -12

How did CCCCc1c(O)c2ccccc2n(CCCC)c1=O do in these assays?
ABHD5 PLIN5 PPI: 1; Rtt109 HAT inh: -6; DAGLB inhibitor: 2; Cardio protect: -4; Myeloid diff MLP: inactive; HGIII-sPLA2 inh: -13

How did CCCCC(=O)NC(c1ccco1)c1cc(Cl)c2cccnc2c1O (stereo unspecified) do in these assays?
ABHD5 PLIN5 PPI: 7; Rtt109 HAT inh: -5; DAGLB inhibitor: 17; Cardio protect: 31; HGIII-sPLA2 inh: 23*; sPLA2 confirm: 19; 535nm interf: -7

Results for CCC(=O)Nc1cccc(NC(=S)NC(=O)c2ccccc2Cl)c1 ?
ABHD5 PLIN5 PPI: 4; Rtt109 HAT inh: -2; DAGLB inhibitor: -4; Cardio protect: 3; Myeloid diff MLP: inactive; HGIII-sPLA2 inh: 8

Results for Cc1cccc(NNC(=S)Nc2ccccc2)c1 ?
ABHD5 PLIN5 PPI: -23; DAGLB inhibitor: -7; Cardio protect: -9; Myeloid diff MLP: inactive; HGIII-sPLA2 inh: 15

Screening data (PubChem BioAssay)
